For assay [1], the target named is Thyroid hormone receptor beta (Homo sapiens) (UniProt P10828). Put plainly: qHTS assay for small molecule agonists of thyroid hormone receptor beta signaling (AID 588545; calls by dose curve;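 also: 0% = DMSO only and 100% = 10 nM T3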). In short, it runs like this: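 TR-UAS-bla GripTite HEK 293 cells (2500/well, medium with 2% charcoal/dextran FBS) were treated in agonist mode for 18 h at 37 C, titrated. Beta-lactamase was read by CCF4 ratio after 2 h; normalized to 10 nM T3 (100%) and DMSO, Hill-fitted for EC50 and efficacy.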

Assay [2] can be described thus: qHTS assay for small molecule antagonists of retinoid X receptor alpha signaling (AID 588546; active = well fitted inhibition curve with a large enough effect in the signal ratio, with a control signal flat, not every such curve was filed as active; the % refers to the signal ratio;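 also: cells stimulated with 9-cis-retinoic acid as agonist; % is scaled to controls: 0 for no effect and ±100 for the full control effect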). The conditions noted are these: HEK293T RXRa-UAS-bla, beta-lactamase ratio, antagonist mode; measured here: W530 green channel, cytotoxicity proxy. The method in brief: (§1)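 Beta-lactamase reporter inhibition, read as CCF4 fluorescence ratio (ex 405, em 460/530 nm) after 2 h at RT. HEK293T UAS-bla cells, 2500/well, were stimulated with 9-cis-RA at 500 or 100 nM final alongside test compound for 18 h at 37 C.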
For orientation: qHTS replaces the single test concentration by a dilution series.

Assay [3] addresses Retinoic acid receptor RXR-alpha (Homo sapiens) (UniProt P19793). The assay is described as above. The following applies: HEK293T RXRa-UAS-bla, beta-lactamase ratio, antagonist mode. The method in brief:
as §1

Assay [4] concerns the target Thyroid hormone receptor beta (Homo sapiens) (UniProt P10828). In words: qHTS assay for small molecule antagonists of thyroid hormone receptor beta signaling (AID 588547; active = well fitted inhibition curve with a large enough effect in the signal ratio, with a control signal flat, not every such curve was filed as active; the % refers to the signal ratio;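 also: cells stimulated with 0.4 nM T3 agonist during compound exposure; series mostly up to about 77 µM; % is scaled to controls: 0 for no effect and ±100 for the full control effect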). The following applies: TR-UAS-bla HEK293, beta-lactamase ratio, antagonist mode, 18 h. The method in brief: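 TR-UAS-bla GripTite HEK293 cells in 2% charcoal/dextran FBS medium were preincubated 4 h at 37 C, given compound (0.59 nM to 92 uM) plus 0.4 nM T3 (final) for 18 h, then CCF4 for 2 h at RT; Hill fit gave IC50.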

Assay [5] deals with Voltage-gated inwardly rectifying potassium channel KCNH2 (Homo sapiens) (UniProt Q12809). Put plainly: qHTS Assay for Small Molecule Inhibitors of the Human hERG Channel Activity (AID 588834).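 Also: top concentration of the series differs between compounds; % is scaled to controls: 0 for no effect and ±100 for the full control effect; lower thallium flux fluorescence means stronger hERG block; nearly all actives have a fitted effect of over 50% in size.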 The method in brief: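 U2OS cells transduced with hERG via BacMam (MOI ~100), plated 2000/well, loaded with FluxOR thallium dye, compound ~10 min, then stimulation buffer; fluorescence decrease read kinetically; AC50 from Hill fits.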

Assay [6] is described as follows: qHTS assay for small molecule disruptors of the mitochondrial membrane potential - 1 hr assay (AID 651754; calls by dose curve; also: % is scaled to controls: 0 for no effect and ±100 for the full control effect; nearly all actives have a fitted effect of over 35% in size). The method in brief:
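Steps: seed HepG2 cells and let attach overnight; pin-transfer compound or vehicle; incubate 1 hr at 37C; add Mito-MPS dye for 30 min; read two-channel fluorescence for monomer and aggregate forms.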

Assay [7] in a line: qHTS assay for small molecule disruptors of the mitochondrial membrane potential - 5 hr assay (AID 651755; calls by dose curve; also: % is scaled to controls: 0 for no effect and ±100 for the full control effect; nearly all actives have a fitted effect of over 40% in size). The method in brief:
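HepG2 cells, attached overnight at 37C, were exposed to compound or DMSO for 5 hr at 37C, 5% CO2. Mito-MPS dye was then added for 30 min, and fluorescence read at 490/535 nm (monomers) and 540/590 nm (aggregates).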

Assay [8] addresses Tumor necrosis factor (Homo sapiens) (UniProt P01375). Put plainly: qHTS assay to identify small molecules that stimulate Tumor Necrosis Factor-alpha (TNF-alpha) secretion (AID 651757; active = well fitted curve in the direction sought with a large enough effect in the signal ratio; the % refers to the signal ratio; also: 0% is about no effect). In short, it runs like this:
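Secreted TNF-alpha from compound-treated THP-1 cells (17 hrs, 37 C) was quantified with a homogeneous time-resolved fluorescence antibody assay.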

The nature of assay [9]: qHTS assay for environmental chemicals that activate the Aryl hydrocarbon Receptor (AhR) signaling pathway (AID 651777). Also: % of control where 0% means no effect; nearly all actives have a fitted effect of over 15% in size. The following applies: 1A2-DRE human hepatoma cells, luciferase, 24 h; activation: stronger effect = higher value. The method in brief: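 Induction of CYP1A2 transcription through AhR is detected by luciferase in 1A2-DRE hepatoma cells. Compounds or DMSO act for 24 hr at 37 C before a 30 min One-Glo step at room temperature.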

Assay [10] addresses Peroxisome proliferator-activated receptor alpha (Homo sapiens) (UniProt Q07869). In words: qHTS assay for small molecule agonists of the peroxisome proliferator-activated receptor alpha (PPARalpha) signaling pathway (AID 651778). Also: % of control where 0% means no effect. The following applies: PathHunter PPARalpha complementation, chemiluminescence, 6 h; stronger effect = higher value. In short, it runs like this: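 Cells plated at 2,000/well and held overnight at 37 C, 5% CO2, then compound added by pin tool for 6 hr; after PathHunter detection reagent and 60 min at room temperature, chemiluminescence from enzyme complementation was read.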

For assay [11], the target named is Nuclear receptor ROR-gamma (Homo sapiens) (UniProt P51449). Put plainly: qHTS assay for small molecule antagonists of the retinoid-related orphan receptor gamma (ROR-gamma) signaling pathway (AID 651802).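 Also: CHO cells with doxycycline-induced ROR-gamma expression; series mostly up to about 92 µM; % is scaled to controls: 0 for no effect and ±100 for the full control effect; nearly all actives have a fitted effect of over 60% in size.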 The method in brief:
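Antagonism is scored as a fall in luminescence from a RORE-luciferase reporter in CHO cells expressing ROR under a TET-inducible promoter, measured 16hr after doxycycline induction in the presence of compound.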

The nature of assay [12]: qHTS assay for small molecule agonists of the antioxidant response element (ARE) signaling pathway measured by Nrf2-dependant transcriptional activity (AID 720636; active = well fitted curve in the direction sought with a large enough effect in the repeat runs; an effect the other way counts as inactive or inconclusive;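 also: HepG2 cells with an ARE-driven luciferase reporter; % of control where 0% means no effect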). In short, it runs like this: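 We exposed ARE-luc HepG2 cells, seeded in assay medium with 1% dialyzed FBS and allowed 6 hr to adhere, to test compounds overnight (16 hr, 37 C) before measuring luciferase with ONE-Glo.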

Assay [13] in a line: qHTS assay for small molecule antagonists of the retinoid-related orphan receptor gamma (ROR-gamma) signaling pathway - cell viability counter screen (AID 720652; active = well fitted curve in the direction sought with a large enough effect in the repeat runs; an effect the other way counts as inactive or inconclusive;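 also: CHO reporter cells with doxycycline-induced ROR-gamma expression; series mostly up to about 92 µM; compound exposure lasted 16 hr before ATP read; % is scaled to controls: 0 for no effect and ±100 for the full control effect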). In short, it runs like this:
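Cytotoxicity is quantified via intracellular ATP (CellTiter-Glo luminescence) in doxycycline-induced CHO ROR response element-luciferase reporter cells treated with compound for 16 hr at 37 C, 5% CO2.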

The nature of assay [14]: qHTS assay for small molecule agonists of the antioxidant response element (ARE) signaling pathway measured by Nrf2-dependant transcriptional activity - cell viability counter screen (AID 720653; active = well fitted curve in the direction sought with a large enough effect in the repeat runs; an effect the other way counts as inactive or inconclusive; also: % is scaled to controls: 0 for no effect and ±100 for the full control effect). The following applies: ARE-bla HepG2 viability, CellTiter-Glo ATP luminescence, 16 h; stronger effect = lower value. In short, it runs like this:
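ARE-bla HepG2 cells (2,000/well) rested 5 hrs at 37C/5% CO2, then exposed to compounds in DMSO for 16 hrs. Viability was read in the same wells as intracellular ATP by luminescence, 30 min at room temperature after reagent addition.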

Assay [15] can be described thus: qHTS assay for cell viability of HEK293 cells (AID 743288). Also: % is scaled to controls: 0 for no effect and ±100 for the full control effect; nearly all actives have a fitted effect of over 50% in size. The conditions noted are these: ATP luminescence (CellTiter-Glo), 18 h; max response: stronger effect = lower value. The method in brief: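 Parental HEK293 cells were seeded at 2,000 cells/well, rested at least 5 h at 37 C, then exposed to compounds in DMSO for 18 h at 37 C. Viability was read as ATP-dependent luciferase luminescence after 30 min at room temperature.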

A short description of assay [16]: qHTS assay for cell viability of the p53RE-bla HCT-116 cell line (AID 743292). Also: potency is read from the fitted curve at half-maximal effect; nearly all actives have a fitted effect of over 55% in size. The method in brief: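 In this qHTS counter-screen, metabolically competent p53RE-bla HCT-116 cells were counted via their ATP content. Compounds were applied for 16 h at 37 C and luciferase-coupled luminescence was measured.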
In assay [17] the target is Rap guanine nucleotide exchange factor 3 (Homo sapiens) (UniProt O95398). In words: Confirmatory qHTS for agonist of cAMP-regulated guanine nucleotide exchange factor 3 (EPAC1) (AID 1645881).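 Also: EPAC1 catalysed release of BODIPY-GDP from Rap1B seen as fluorescence loss; 100% = effect of cAMP agonist control; nearly all actives have a fitted effect of over 75% in size.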
Assay [18] concerns the target Rap guanine nucleotide exchange factor 4 (Homo sapiens) (UniProt Q8WZA2). In words: Confirmatory qHTS for agonist of cAMP-regulated guanine nucleotide exchange factor 4 (EPAC2) (AID 1645884).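 Also: nucleotide exchange releases bodipy-GDP from Rap1 and this lowers its fluorescence; % is scaled to controls: 0 for no effect and ±100 for the full control effect; nearly all actives have a fitted effect of over 65% in size.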
For assay [19] the target is unchanged. In words: Confirmatory qHTS for antagonist of cAMP-regulated guanine nucleotide exchange factor 4 (EPAC2) (AID 1645885). Also: potency is read from the fitted curve at half-maximal effect; nearly all actives have a fitted effect of over 25% in size.
Assay [20] concerns the target Rap guanine nucleotide exchange factor 3 (Homo sapiens) (UniProt O95398). In words: Counterscreen qHTS for antagonist of cAMP-regulated guanine nucleotide exchange factor 3 (EPAC1) (AID 1645888).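 Also: fluorescence loss as bound BODIPY-GDP is released from Rap1B; % of control where 0% means no effect.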 In short, it runs like this:
(§2)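 Measured: fluorescence of BODIPY-GDP bound to Rap1B, which falls as exchange proceeds. Conditions include 50 uM competing GDP, 5 and 30 min reads, and a later cAMP challenge for antagonist detection.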
For orientation: A counterscreen serves to expose hits that act by an unwanted route or on another target.

For assay [21] the target is unchanged. In words: Counterscreen qHTS for agonist of cAMP-regulated guanine nucleotide exchange factor 3 (EPAC1) (AID 1645889). Also: % of control where 0% means no effect; nearly all actives have a fitted effect of over 40% in size. The method in brief: as §2
In assay [22] the target is Nuclear receptor subfamily 1 group I member 2 (Rattus norvegicus) (UniProt Q9R1A7). Put plainly: qHTS assay for small molecule activators of the rat pregnane X receptor (rPXR) signaling pathway (AID 651751; call rule not given here; also: 0% is about no effect). The conditions noted are these: rPXR reporter cells, luciferase (One-Glo), 24 h.
The nature of assay [23]: qHTS assay for small molecule activators of the human pregnane X receptor (PXR) signaling pathway (AID 720659; call rule not given here; also: 0% is about no effect).

“And” between values parts separate entries of the source, which are not always exact repeats. Identical values can stand only once. Records with an inconclusive call do not appear. The source made the active and inactive calls. Unless noted, calls follow the shape of the dose curve; as a rule, active = well fitted curve in the direction sought with a large enough effect; inconclusive = small, poorly fitted or top-dose-only effect, or another doubt; inactive = no such curve, though single readings can be large; an effect the other way counts as inactive or inconclusive.

The text below walks through data of PubChem BioAssay (NCATS).

Thyroid hormone receptor beta (Homo sapiens), sequence (P10828 whole entry, looked up): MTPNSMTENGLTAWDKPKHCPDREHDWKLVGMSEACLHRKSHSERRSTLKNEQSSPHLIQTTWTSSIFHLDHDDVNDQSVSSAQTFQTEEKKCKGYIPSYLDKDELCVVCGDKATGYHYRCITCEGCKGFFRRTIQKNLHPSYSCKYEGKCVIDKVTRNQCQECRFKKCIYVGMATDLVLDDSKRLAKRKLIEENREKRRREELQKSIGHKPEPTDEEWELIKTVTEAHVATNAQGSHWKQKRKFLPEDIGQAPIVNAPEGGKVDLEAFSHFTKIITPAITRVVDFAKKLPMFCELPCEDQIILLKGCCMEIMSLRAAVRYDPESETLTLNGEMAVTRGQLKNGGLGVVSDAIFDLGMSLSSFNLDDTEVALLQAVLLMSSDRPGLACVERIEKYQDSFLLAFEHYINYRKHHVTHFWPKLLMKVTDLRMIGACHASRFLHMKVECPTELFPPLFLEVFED
Rap guanine nucleotide exchange factor 4 (Homo sapiens), sequence (Q8WZA2 whole entry, looked up): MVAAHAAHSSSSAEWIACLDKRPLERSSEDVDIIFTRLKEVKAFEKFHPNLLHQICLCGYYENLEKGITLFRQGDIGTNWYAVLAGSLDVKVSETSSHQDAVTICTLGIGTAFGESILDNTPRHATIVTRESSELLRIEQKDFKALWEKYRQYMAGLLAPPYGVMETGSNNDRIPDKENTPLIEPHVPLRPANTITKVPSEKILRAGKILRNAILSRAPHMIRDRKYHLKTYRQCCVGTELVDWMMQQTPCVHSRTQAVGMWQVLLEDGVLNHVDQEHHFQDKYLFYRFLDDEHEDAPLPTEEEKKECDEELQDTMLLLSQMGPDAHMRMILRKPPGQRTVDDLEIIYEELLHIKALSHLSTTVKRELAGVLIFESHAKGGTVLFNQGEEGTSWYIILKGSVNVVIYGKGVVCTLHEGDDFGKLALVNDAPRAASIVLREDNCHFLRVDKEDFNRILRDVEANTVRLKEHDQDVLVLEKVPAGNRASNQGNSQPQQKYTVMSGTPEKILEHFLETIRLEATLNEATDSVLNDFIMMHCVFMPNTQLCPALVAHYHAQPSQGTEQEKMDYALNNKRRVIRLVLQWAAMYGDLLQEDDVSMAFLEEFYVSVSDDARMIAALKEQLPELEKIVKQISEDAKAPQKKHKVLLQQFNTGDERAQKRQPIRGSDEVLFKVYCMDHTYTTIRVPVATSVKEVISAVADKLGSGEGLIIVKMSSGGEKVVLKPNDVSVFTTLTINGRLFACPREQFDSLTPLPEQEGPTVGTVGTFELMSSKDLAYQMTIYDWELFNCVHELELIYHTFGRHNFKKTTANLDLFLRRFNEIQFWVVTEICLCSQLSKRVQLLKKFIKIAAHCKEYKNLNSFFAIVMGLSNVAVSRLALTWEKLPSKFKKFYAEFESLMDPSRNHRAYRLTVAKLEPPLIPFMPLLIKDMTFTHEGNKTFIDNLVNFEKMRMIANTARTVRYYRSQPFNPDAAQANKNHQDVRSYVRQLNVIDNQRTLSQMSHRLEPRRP
Peroxisome proliferator-activated receptor alpha (Homo sapiens), sequence (Q07869 whole entry, looked up): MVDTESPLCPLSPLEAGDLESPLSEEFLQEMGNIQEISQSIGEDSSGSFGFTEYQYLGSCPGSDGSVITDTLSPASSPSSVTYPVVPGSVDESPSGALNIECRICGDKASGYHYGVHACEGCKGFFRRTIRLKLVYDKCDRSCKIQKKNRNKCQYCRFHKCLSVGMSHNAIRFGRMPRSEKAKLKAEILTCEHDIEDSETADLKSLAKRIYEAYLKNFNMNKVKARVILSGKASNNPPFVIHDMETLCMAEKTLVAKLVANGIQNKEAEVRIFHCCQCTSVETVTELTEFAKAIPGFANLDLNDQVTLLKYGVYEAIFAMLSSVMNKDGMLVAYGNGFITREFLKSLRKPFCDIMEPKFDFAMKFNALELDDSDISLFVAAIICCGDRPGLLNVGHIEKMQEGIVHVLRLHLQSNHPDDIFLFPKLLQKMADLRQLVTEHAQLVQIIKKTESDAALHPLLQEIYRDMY
Nuclear receptor subfamily 1 group I member 2 (Rattus norvegicus), sequence (Q9R1A7 whole entry, looked up): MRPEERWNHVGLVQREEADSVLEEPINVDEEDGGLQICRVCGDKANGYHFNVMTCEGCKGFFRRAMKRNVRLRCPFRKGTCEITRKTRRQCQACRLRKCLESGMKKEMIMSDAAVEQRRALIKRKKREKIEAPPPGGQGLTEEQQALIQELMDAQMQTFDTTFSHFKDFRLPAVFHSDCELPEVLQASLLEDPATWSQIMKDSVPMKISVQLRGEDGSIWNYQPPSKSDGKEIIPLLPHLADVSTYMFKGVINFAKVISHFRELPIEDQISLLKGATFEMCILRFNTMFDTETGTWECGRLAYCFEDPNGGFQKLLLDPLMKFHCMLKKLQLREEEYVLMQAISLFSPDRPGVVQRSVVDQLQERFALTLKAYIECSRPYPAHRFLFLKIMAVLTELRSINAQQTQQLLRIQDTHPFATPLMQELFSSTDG
Rap guanine nucleotide exchange factor 3 (Homo sapiens), sequence (O95398 whole entry, looked up): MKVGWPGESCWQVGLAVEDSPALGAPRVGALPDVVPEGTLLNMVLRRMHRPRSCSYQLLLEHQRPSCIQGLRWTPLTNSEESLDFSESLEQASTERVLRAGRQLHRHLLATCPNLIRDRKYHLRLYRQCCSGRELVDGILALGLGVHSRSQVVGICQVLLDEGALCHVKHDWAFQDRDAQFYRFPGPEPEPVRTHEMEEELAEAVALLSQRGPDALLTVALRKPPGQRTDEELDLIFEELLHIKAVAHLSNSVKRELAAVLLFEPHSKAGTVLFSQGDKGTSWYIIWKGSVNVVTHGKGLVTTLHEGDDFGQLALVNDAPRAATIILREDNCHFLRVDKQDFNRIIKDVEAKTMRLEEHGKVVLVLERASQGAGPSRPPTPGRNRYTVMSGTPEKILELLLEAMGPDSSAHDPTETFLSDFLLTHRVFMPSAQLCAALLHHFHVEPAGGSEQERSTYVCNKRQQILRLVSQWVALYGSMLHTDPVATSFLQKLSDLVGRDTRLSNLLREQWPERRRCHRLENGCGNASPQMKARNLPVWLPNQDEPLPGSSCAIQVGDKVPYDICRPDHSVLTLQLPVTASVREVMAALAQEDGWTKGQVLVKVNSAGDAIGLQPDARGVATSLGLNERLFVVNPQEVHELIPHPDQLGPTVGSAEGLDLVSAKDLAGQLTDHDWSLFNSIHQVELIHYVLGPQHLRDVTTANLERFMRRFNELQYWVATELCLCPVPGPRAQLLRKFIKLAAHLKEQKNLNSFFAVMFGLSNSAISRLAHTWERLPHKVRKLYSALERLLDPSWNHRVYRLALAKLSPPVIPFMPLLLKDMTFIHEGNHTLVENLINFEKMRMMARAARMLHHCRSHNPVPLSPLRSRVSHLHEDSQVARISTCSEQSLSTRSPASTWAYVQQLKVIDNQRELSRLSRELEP
Tumor necrosis factor (Homo sapiens), sequence (P01375 whole entry, looked up): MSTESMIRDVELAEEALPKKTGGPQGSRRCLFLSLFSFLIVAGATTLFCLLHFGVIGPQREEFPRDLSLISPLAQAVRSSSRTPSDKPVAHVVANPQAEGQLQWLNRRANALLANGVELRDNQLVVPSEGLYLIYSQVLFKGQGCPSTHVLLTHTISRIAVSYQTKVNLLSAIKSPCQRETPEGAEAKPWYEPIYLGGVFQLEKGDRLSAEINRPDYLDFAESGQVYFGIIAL
Retinoic acid receptor RXR-alpha (Homo sapiens), sequence (P19793 whole entry, looked up): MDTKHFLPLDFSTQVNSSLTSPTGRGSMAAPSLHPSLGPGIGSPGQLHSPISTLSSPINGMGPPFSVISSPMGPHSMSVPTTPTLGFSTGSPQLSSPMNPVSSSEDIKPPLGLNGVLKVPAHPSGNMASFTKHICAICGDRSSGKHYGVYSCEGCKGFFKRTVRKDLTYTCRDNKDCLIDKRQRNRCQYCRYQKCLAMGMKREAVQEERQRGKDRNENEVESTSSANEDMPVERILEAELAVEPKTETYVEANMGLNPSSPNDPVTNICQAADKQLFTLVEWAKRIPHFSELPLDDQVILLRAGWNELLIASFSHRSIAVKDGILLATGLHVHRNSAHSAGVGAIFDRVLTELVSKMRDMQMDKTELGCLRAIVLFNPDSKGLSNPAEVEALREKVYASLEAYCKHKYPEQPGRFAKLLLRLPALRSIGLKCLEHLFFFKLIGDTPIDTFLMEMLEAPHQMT
Nuclear receptor ROR-gamma (Homo sapiens), sequence (P51449 whole entry, looked up): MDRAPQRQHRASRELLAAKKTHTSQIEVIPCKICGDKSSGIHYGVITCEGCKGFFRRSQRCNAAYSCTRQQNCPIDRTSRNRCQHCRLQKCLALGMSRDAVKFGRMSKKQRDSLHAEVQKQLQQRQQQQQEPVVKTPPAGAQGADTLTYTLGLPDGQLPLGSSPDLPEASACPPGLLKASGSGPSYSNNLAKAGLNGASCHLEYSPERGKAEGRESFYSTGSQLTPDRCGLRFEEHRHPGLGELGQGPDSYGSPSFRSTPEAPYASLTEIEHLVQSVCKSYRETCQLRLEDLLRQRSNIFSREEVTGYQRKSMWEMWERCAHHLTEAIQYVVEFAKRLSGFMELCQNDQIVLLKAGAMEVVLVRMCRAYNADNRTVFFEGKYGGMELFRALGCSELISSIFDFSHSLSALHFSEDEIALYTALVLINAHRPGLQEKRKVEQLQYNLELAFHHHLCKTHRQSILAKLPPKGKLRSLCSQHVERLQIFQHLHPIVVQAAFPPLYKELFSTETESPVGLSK

For the compound `Clc1cc(Cl)c(-c2cc(Cl)c(Cl)cc2Cl)cc1Cl`, the call in [1], in assay [8], in [12], in [20] and in assay [23] was inactive. Moreover, the max response in assay [2] was 9.9%; in assay [3], 12.5% (inactive); in [10], -1.16% (inactive) and 9.79% (inactive); in assay [14] it was -2.79% (inactive) and -2.97% (inactive); in [15], -28.5% (inactive) and -15.8% (inactive); in assay [22], 2.83% (inactive) and 5.76% (inactive). In addition, the activity change % (negative = inhibition) in assay [4] is -3% (inactive) and 18.9% (inactive). For the same compound, the Potency result in [5], in [6], in assay [7], in assay [11], in assay [13] and in assay [17] was “inactive” in each case. Moreover, the Potency result in assay [18] and in assay [21] was “inactive” each time. In addition, the activation in [9] is -0.0322% (inactive) and 0.521% (inactive). The figures for the Potency in [16] and in assay [19] were 44.7 µM (active) and 4.78 µM (active), respectively.
